HT1080-NT tox – kills 2HG-producing HT-1080-NT fibrosarcoma cells; actives 1.6% (n = 360,000); Potency, µM (doses to about 46.1 µM), for the others: top-dose activity, negative = less viability, most hits filed as cytotoxic; HT-1080-NT fibrosarcoma viability, CellTiter-Glo ATP luminescence, 48 h;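 also: NT is the 2HG producing partner of a matched IDH1 knockdown line; potency is read from the fitted curve at half-maximal effect; 0% = DMSO-treated cells and -100% = media-only wells without cells; nearly all actives have a fitted effect of over 55% in size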
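Viability of the 2HG-overproducing fibrosarcoma line after 48 hours of compound exposure at 37 degrees C was determined by luminescence with CellTiter-Glo, and concentration-effect curves were then fitted and categorized.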
DT40 TDP1 no CPT – qHTS for Inhibitors of human tyrosyl-DNA phosphodiesterase 1 (TDP1): qHTS in cells in absence of CPT; DT40 Tdp1-/- hTDP1 cells, no CPT, ATP luminescence, 48 h; AID 686978, 2013; Potency, µM (titrated, usually from 46.2 µM), inactives show at the top dose activity change, negative = growth inhibition, most hits filed as inhibitors; actives 15% (n = 420,000); also: potency is read from the fitted curve at half-maximal effect; nearly all actives have a fitted effect of over 55% in size
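Seeded 400 DT40-hTDP1 cells/well (vehicle DMSO, no 20 nM CPT); pinned compounds; ≥48 hr at 37 °C; CellTiter-Glo luminescence as viability measure.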
HT1080 IDH1KD tx – kills HT-1080 cells with IDH1 knockdown; AID 686971; actives 2% (n = 360,000); Potency, µM (top dose mostly 46.1 µM), without a hit: top-dose activity, negative = toxicity, most hits filed as cytotoxic; HT-1080 IDH1 knockdown viability, ATP luminescence, 48 h;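 also: potency is read from the fitted curve at half-maximal effect; 0% = DMSO wells and -100% = cell-free medium wells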
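CellTiter-Glo luminescence after 48 h compound exposure at 37 degrees C of IDH1-knockdown HT-1080 cells in 5% FBS RPMI. %Activity scaled between DMSO wells and cell-free media wells, with curves fitted and assigned curve classes.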
DT40 TDP1 CPT – DT40-hTDP1 cell growth loss with CPT; Potency, µM (top dose mostly 46.2 µM), without a hit: at the highest dose activity change, negative = growth inhibition, actives largely listed as inhibitors; chicken DT40 Tdp1-/-;hTDP1 cells + 20 nM CPT, ATP luminescence, 48 h; actives 12% (n = 420,000); also: potency is read from the fitted curve at half-maximal effect; nearly all actives have a fitted effect of over 55% in size
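Cell growth measured by CellTiter-Glo luminescence after a minimum 48 h, 37 C compound exposure with 20 nM CPT in Tdp1-knockout DT40 cells stably expressing hTDP1, seeded 400/well; qHTS titration format.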
IL1B secr inh – inhibitors of inflammasome signaling (IL-1 beta secretion). THP-1 LPS/ATP IL-1B secretion, AlphaLISA, 16 h; stronger effect = lower value. actives 4.7% (n = 360,000). activity change, % at 57.5 µM; in the data active = activity change below about -50%; inconclusive = mostly about -30% to -49%
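THP-1 cells pretreated 1 hr with compounds (up to 57.5 uM final), then stimulated with LPS (250 ng/mL final) plus ATP (1.25 mM final); secreted IL-1B measured by AlphaLISA after 16 hr, decreased signal indicating inhibition.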
The depositor's hits bear a star; i = inactive; u = inconclusive; x = not tested or not shown; [ ] = remark or other dose. This is a sample that favours compounds with a hit; in the whole collection about 19% have one here. Unless noted, calls follow the shape of the dose curve; as a rule, active = well fitted curve in the direction sought with a large enough effect; inconclusive = small, poorly fitted or top-dose-only effect, or another doubt; inactive = no such curve, though single readings can be large; an effect the other way counts as inactive or inconclusive. Unless noted, % is scaled to controls: 0 for no effect and ±100 for the full control effect.

SMILES | HT1080-NT tox | DT40 TDP1 no CPT | HT1080 IDH1KD tx | DT40 TDP1 CPT | IL1B secr inh
CN(C)C(CNC(=O)C1CCN(S(=O)(=O)c2cc(Cl)ccc2Cl)CC1)Cc1ccccc1 (configuration not stated) | 0.9% | u | 0.7% | -56.9% | -12.1
Cc1cccc(NC(=O)COC(=O)c2ccc(S(=O)(=O)N3CCCC3)cc2)c1 | 0.4% | 5.5% | 5.7% | 0.7% | 7.5
CCN(CC(=O)Nc1cc(Cl)ccc1-n1cncn1)Cc1nc2ccccc2c(=O)[nH]1 | -10.3% | -20.2% | -0.6% | -18.0% | 1.8
N#CC1=C(N)Oc2cc3ccccc3cc2C1c1cccnc1 (configuration not stated) | 6.51µM* | 7.31µM* | 5.8µM* | 8.2µM* | -11.9
CCN(CC)C(=O)c1nn(-c2ccccc2)c2c1C1CCC2(C)C1(C)C (configuration not stated) | -7.5% | 16.4µM* | -9.1% | 23.1µM* | u
COC(=O)c1ccc(CN(c2ccc(OC)cc2)S(=O)(=O)c2ccccc2)cc1 | -15.7% | 13µM* | -10.5% | u | -9.7
N=c1oc2ccc(Cl)cc2cc1C(=O)NC1CCCCCC1 | u | 20.6µM* | 29.2% | 25.9µM* | x
CN(C)c1ccc(-c2nccc(NCc3cccs3)n2)cc1 | x | 23.1µM* | x | 20.6µM* | x
CCCc1cc(=O)[nH]c(SCC(=O)Nc2sc(C(N)=O)c(C)c2C(=O)OCCOC)n1 | 2.31µM* | -23.1% | 2.59µM* | u | -10.0
Cc1ccc(C2CCN(C(=O)Nc3ccc(Cl)c(Cl)c3)C2)cc1 (configuration not stated) | x | 25.9µM* | x | u | x
Cc1cc(NC(=O)CCC(=O)N(Cc2ccco2)C(C(=O)NC2CCCC2)c2ccccc2F)no1 (configuration not stated) | -3.4% | u | -3.3% | -2.0% | 13.8
CCOc1ccccc1NC(=O)NCc1ccc(F)cc1 | 13.3% | -27.9% | 17.6% | -25.1% | 23.4
Cc1cc(C)n(-c2ccc(NC(=O)C3CCCCN3C(=O)c3ccoc3)cc2)n1 (configuration not stated) | -5.9% | -10.5% | 15.1% | -18.5% | i
COC(=O)[C@H](CCSC)NC(=O)Cn1cnc2c(SC)nc(N)nc21 | 2.8% | -11.5% | 8.1% | u | 37.1
O=C(Nc1cccc(F)c1)C1CCN(c2nc3ccccc3nc2C(F)(F)F)CC1 | x | 16.4µM* | x | 18.4µM* | x
Cc1ccc2cc(CN(Cc3ccc4c(c3)OCO4)Cc3nnnn3Cc3ccco3)c(=O)[nH]c2c1C | -18.6% | 23.1µM* | -5.8% | u | 0.0
CC(=O)N1CCc2cc(S(=O)(=O)Nc3ccc(C)cc3)ccc21 | -11.8% | u | -6.7% | u | 32.8
Cc1ccc(NS(=O)(=O)c2cccc(C(=O)NCC(c3ccc(F)cc3)N3CCOCC3)c2)cc1 (configuration not stated) | u | 16.4µM* | -27.5% | 29.1µM* | -50.6*
Cc1cccc(C)c1NC(=O)CNC(=O)c1ccc(N2CCCC2)c([N+](=O)[O-])c1 | -10.6% | 2.5% | -9.0% | -2.1% | u
Cn1c(CNC(=O)C(Cc2ccccc2)NC(=O)c2cccc(F)c2)cc(=O)n(C)c1=O (configuration not stated) | -1.6% | 9.6% | 11.5% | u | 3.3
COc1cc(C=C2CN(C)C(=O)C2=O)ccc1O | 0.6% | -3.8% | 6.8% | 15.0% | -16.5
Cc1ccc(C)c(NC(=S)NC(NC(=O)Cc2cccc3ccccc23)C(Cl)(Cl)Cl)c1 (configuration not stated) | -9.7% | 6.51µM* | u | 8.2µM* | u
Cc1ccc(NCC(=O)Nc2cccc(F)c2)cc1S(=O)(=O)N1CCCCCC1 | u | 16.4µM* | u | u | -74.9*
O=c1cc(-c2ccccc2)oc2ccc(O)cc12 | 6.9% | u | 11.7% | u | -6.1
CC1(C)S[C@@H]2[C@H](NC(=O)[C@@H](NC(=O)N3CCNC3=O)c3ccccc3)C(=O)N2[C@H]1C(=O)O | x | -10.6%[21.1 µM] | x | -9.2%[21.1 µM] | x
SMILES | HT1080-NT tox | DT40 TDP1 no CPT | HT1080 IDH1KD tx | DT40 TDP1 CPT | IL1B secr inh
COc1ccc(CC(=O)Nc2ccc(-c3nnc(-c4ccccc4)o3)cc2)cc1OC | 16.3% | 0.2% | 11.9% | -9.8% | 14.9
O=C(C[C@H]1C/C=C\C[C@H](NC(=O)OCC2c3ccccc3-c3ccccc32)C(=O)OC[C@H](Cc2ccccc2)NC1=O)N[C@H](CO)Cc1ccccc1 | u | 5.17µM* | u | 5.17µM* | 7.6
CSc1ccc(Cl)c(C(=O)OCC(=O)Nc2ccccc2OC(F)F)c1 | -3.1% | -15.6% | -5.4% | -10.7% | -2.3
COc1ccc(/C=N/n2cnnc2)cc1Oc1nc(Cl)ncc1F | 18.6% | 8.8% | 8.6% | 5.9% | 10.7
Cc1ccc(CNC(=O)C2CCCN(S(=O)(=O)c3cccc4nonc34)C2)cc1 (configuration not stated) | -0.9% | u | 7.5% | u | 0.2
COC(=O)c1sc(NC(=S)NC(=O)c2cccc(Br)c2)nc1C | -0.3% | u | 1.0% | -0.1% | -9.1
CC(C)Cc1nc2oc3c(N4CCN(CCO)CC4)ncnc3c2c2c1CCCC2 | 7.5% | 13µM* | 8.9% | 13µM* | -7.0
O=c1c2c3c(sc2nc(NCCO)n1-c1ccccc1)CCCC3 | u | 11.6µM* | u | 6.51µM* | 9.0
C=CCC(=O)NC1CC(C)(C)Cc2c1cnn2-c1ccc(C)cc1 (configuration not stated) | 8.1% | -14.2% | -0.8% | -2.6% | 8.5
C=C1[C@@H](O)CN(Cc2ccc(OC)cc2)S1(=O)=O | x | 17.8µM* | x | u | x
NC(=O)CC(NC(=O)c1ccccc1)c1ccc(N2CCC(Br)CC2)c([N+](=O)[O-])c1 (configuration not stated) | 8.8% | 10.3µM* | 8.9% | 18.4µM* | 4.9
CCOc1ccc2nc(NC(=O)CSC3=NCCS3)sc2c1 | -6.2% | u | -7.4% | 23.1µM* | -92.1*
COc1ccc(C(CNC(=O)c2oc3ccccc3c2C)N2CCCCC2)cc1 (configuration not stated) | x | 23.1µM* | x | 16.4µM* | x
Cn1c(=O)c2c(nc(SCc3nc(N)nc(N4CCCCC4)n3)n2C)n(C)c1=O | 7.9% | 23.1µM* | 2.2% | 20.6µM* | 0.0
Brc1ccccc1-c1nnc2sc(Cc3ccccc3)nn12 | 3.0% | -9.5% | -15.4% | -26.4% | -55.7*
O=C1CCCc2ccccc2N1Cc1c(Cl)cccc1Cl | -12.6% | u | -15.1% | -24.1% | -1.5
CC(=O)N1CCc2cc(S(=O)(=O)Nc3cccc(C(F)(F)F)c3)ccc21 | -6.4% | 20.6µM* | u | 18.4µM* | -4.0
OC(COc1c(F)cc(Br)cc1F)CN1CCOCC1 (configuration not stated) | -0.9% | 2.1% | 5.4% | 2.7% | -5.1
CC(C)c1ccc(Nc2cc(C(=O)NC3CCCCC3)c3ccccc3n2)cc1 | x | 20.6µM* | x | 10.3µM* | x
O=C(NCc1nnc(SCc2ccccc2)n1-c1ccccc1)C12CC3CC(CC(C3)C1)C2 | u | 18.4µM* | u | 14.6µM* | u
CN1C(=O)[C@@](O)(CC(=O)c2ccccc2)c2cc(Br)ccc21 | -1.8% | 6.51µM* | -12.1% | 5.8µM* | 60.7
CCN(c1ccccc1)S(=O)(=O)c1ccc2[nH]cc(C(=O)NCCOC)c(=O)c2c1 | -9.9% | u | -9.2% | u | 28.2

From PubChem
